Results from PubChem BioAssay AID602396 (The Scripps Research Institute Molecular Screening Center, 2012).
Hit rate of the full screen: of about 360,000 compounds, about 460 (0.13%) were called active. This is one part of a sample in which actives are shown more often than they occur.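 Rule for the calls: active = inhibition above the mean inhibition of all tested compounds plus 3 SD (cut at about 73% in these data); inactive = the rest.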

target: Nuclear receptor subfamily 5 group A member 2 (Homo sapiens) (UniProt O00482); assay: reduction of NR5A2-driven StAR reporter activity – cell-based, luminescence, HEK293T, StAR-luciferase reporter, primary screen (AID 602396); settings: LRH-1 transfected, 24 h, at 3.6 µM, active compounds read high;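 note: 0% = DMSO wells and 100% = reporter-only cells lacking LRH-1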
Sequence (O00482 whole entry, looked up): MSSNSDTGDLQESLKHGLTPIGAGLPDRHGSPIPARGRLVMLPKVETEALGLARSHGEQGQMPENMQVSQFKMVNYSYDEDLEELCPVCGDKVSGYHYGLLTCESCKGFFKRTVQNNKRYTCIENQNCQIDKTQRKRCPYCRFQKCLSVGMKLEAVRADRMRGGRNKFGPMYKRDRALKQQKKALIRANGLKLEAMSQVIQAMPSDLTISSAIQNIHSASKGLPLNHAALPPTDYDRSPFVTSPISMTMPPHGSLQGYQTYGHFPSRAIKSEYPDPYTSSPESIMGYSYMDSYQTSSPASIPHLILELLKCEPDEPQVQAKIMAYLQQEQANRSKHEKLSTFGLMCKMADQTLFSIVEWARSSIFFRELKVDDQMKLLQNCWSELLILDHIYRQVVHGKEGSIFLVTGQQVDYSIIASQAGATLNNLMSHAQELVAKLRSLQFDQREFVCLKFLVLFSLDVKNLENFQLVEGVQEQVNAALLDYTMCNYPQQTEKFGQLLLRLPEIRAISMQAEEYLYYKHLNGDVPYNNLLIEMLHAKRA

inhibition, inactive:
COc1ccc(NS(=O)(=O)c2ccc(O)c(C(=O)OCC(=O)NC3CCCCC3)c2)cc1 0.7%
C=CCSC(CC)(CC)C(N)=O 16.1%
CCOC(=O)N1CCN(S(=O)(=O)c2cc3c(cc2C)NC(=O)CO3)CC1 12.8%
C/C=C/C(=O)Nc1ccc(N2CCN(c3ccc(C(F)(F)F)cn3)CC2)nc1 -9.09%
Cc1ccc(CNC(=O)C2CCCN2S(=O)(=O)c2ccc3c(c2)C(C)(C)C(=O)N3C)cc1 (centres undefined) 4.35%
CCCCn1c(=S)[nH]c2ncccc2c1=O 0.69%
Cc1ccc(-c2noc(C3CCCN(C(=O)c4cccc(Cl)c4)C3)n2)o1 (centres undefined) -49.4%
CCC(c1nnnn1-c1ccc2c(c1)OCCO2)N1CCN(c2ccc(C(F)(F)F)cn2)CC1 (centres undefined) -0.51%
Cc1cn([C@H]2C[C@H](O)[C@@H](CNC(=O)[C@H](N)Cc3cccnc3)O2)c(=O)[nH]c1=O 2.03%
Cc1ccc(OS(=O)(=O)c2ccc(-c3csc(C)n3)s2)c(C)c1 -6.88%
CCOC1CCCCC1NS(=O)(=O)c1ccc(Cl)cc1 (centres undefined) 5.98%
C[C@@H]1CN([C@@H](C)CO)C(=O)CCCn2cc(nn2)CO[C@H]1CN(C)S(=O)(=O)c1ccc(-n2cccn2)cc1 1.12%
O=C(Nc1ccc([N+](=O)[O-])cc1)C1(c2ccccc2)CCOCC1 -9.79%
CC(=O)c1cnc(SCC(=O)O)nc1C -8.72%
Cc1noc(C)c1NC(=O)Nc1cccc2c1O[C@H](CN(C)S(=O)(=O)c1c(C)noc1C)[C@@H](C)CN([C@H](C)CO)C2=O -28.3%
CCOCCCNC(=O)c1cn(CC(C)C)c(=O)c2c1c1ccccc1n2C 0.96%
CC(Nc1nc(C(F)(F)F)nc2ccccc12)c1cccs1 (centres undefined) 14.1%
CCc1ccc(NC(=O)CCNS(=O)(=O)c2cccs2)cc1 -12.4%
CCOc1ccc(CCNC(=O)COC(=O)c2ccc(C)c(S(=O)(=O)N3CCOCC3)c2)cc1OCC -2.87%
CCCCn1c(N)c(N(CC)C(=O)c2ccccc2C(F)(F)F)c(=O)[nH]c1=O -19.4%
CC[C@H](C)[C@@H](C(=O)N1CCNCC1)n1cc([C@@H](N)Cc2ccc(O)cc2)nn1 5.8%
Cc1ccccc1/[N+]([O-])=C/c1ccncc1 13%
Cc1ccc(-c2ccnc3nc(Sc4ncc(C(F)(F)F)cc4Cl)nn23)cc1 -3.99%
CCOc1ccc(NS(=O)(=O)c2cc(C)c(C)cc2C)cc1 0.32%
